Compound activity deposited in PubChem by National Center for Advancing Translational Sciences (NCATS).
ALDH1A1 inh: blocks purified human ALDH1A1 activity; 220,000 compounds, 7.3% hits; Potency, µM (top dose mostly 75.3 µM), inactives show top-dose activity, negative = inhibition, actives largely listed as inhibitors; Purified ALDH1A1, NADH fluorescence, propionaldehyde substrate; P00352; active means well fitted inhibition curve with a large enough effect, not every such curve was filed as active; inconclusive means small, poorly fitted or top-dose-only effect, or another doubt; inactive means no such curve, though single readings can be large or run the other way;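 further: plate controls were no enzyme wells and a reference inhibitor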
Target sequence (P00352 whole entry, looked up): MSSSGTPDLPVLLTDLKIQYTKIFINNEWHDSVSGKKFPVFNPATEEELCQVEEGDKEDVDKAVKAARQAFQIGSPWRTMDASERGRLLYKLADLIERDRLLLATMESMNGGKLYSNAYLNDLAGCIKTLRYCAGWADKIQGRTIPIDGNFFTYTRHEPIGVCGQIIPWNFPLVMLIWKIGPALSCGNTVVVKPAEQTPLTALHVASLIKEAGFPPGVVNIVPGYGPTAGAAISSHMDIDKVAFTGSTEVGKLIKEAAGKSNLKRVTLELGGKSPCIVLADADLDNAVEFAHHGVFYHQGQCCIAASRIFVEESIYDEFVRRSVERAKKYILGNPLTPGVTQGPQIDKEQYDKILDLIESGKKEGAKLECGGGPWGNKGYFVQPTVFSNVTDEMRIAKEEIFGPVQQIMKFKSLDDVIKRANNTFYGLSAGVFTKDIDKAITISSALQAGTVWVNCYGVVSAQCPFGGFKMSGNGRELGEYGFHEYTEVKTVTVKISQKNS
RORg inh: inhibitors of mouse ROR gamma transcriptional activity. P51450. Drosophila S2 Gal4-RORgamma UAS-luciferase reporter, 20 h. Potency, µM (doses to about 53.6 µM), inactives show at the top dose activity change, negative = inhibition, hits mostly inhibitors. 310,000 compounds, 5.4% hits. AID 2551; further: nearly all actives have a fitted effect of over 60% in size
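Stable Schneider cell line, Gal4 DNA-binding domain fused to ROR gamma, UAS-luciferase. Cmpd 1 hr RT → CuSO4 700 uM final → 20 hr RT → luciferase reagent 10 min → luminescence.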
VP16 counter: Gal4-VP16 reporter inhibition counter-screen. Drosophila S2 Gal4-VP16 UAS-luciferase, luminescence, 20 h. Potency, µM (doses to about 53.6 µM), without a hit: at the top dose activity, negative = inhibition, actives largely listed as inhibitors. 310,000 compounds, 3.5% hits;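 further: Gal4-VP16 expression switched on by copper sulfate through the metallothionein promoter; nearly all actives have a fitted effect of over 50% in size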
PLK1 PBD block: PLK1 (human) polo-box domain binding inhibition; Potency, µM, inactives show max response, negative = inhibition, usual class: inhibitors; P53350; 360,000 compounds, 2.8% hits; Plk1 PBD binding of FITC phosphopeptide, fluorescence polarization; AID 720504; further: series mostly up to about 57 µM; nearly all actives have a fitted effect of over 65% in size
Sfp PPTase inh: Sfp phosphopantetheinyl transferase inhibition. Q9F4F7. Biochemical Sfp PPTase activity, qHTS. Potency, µM, inactives show largest response in the series, negative = inhibition, actives largely listed as inhibitors. 310,000 compounds, 3.5% hits. AID 1490;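 further: the enzyme is Sfp with the accession as filed and its product quenches rhodamine fluorescence; 0% = enzyme reaction without inhibitor and -100% = no enzyme wells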
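Reaction rates are the 30-min fluorescence difference (ex 525, em 598 nm) in wells containing 15 nM Sfp, 5 uM rhodamine-CoA and 12.5 uM BHQ-2-YbbR at pH 7.6 with 10 mM MgCl2.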
Numbers without * were called inactive; ? = inconclusive; nt = no result shown; [ ] = another dose, or the depositor's remark. This is a sample that favours compounds with a hit; in the whole collection about 12% have one here. Unless noted, the call rests on the fitted dose curve; in most records, active means well fitted curve in the direction sought with a large enough effect; inconclusive means small, poorly fitted or top-dose-only effect, or another doubt; inactive means no such curve, though single readings can be large; an effect the other way counts as inactive or inconclusive. Unless noted, on the % scale 0 is the no-effect control and ±100 the full control effect; potency means the concentration at half of the fitted maximal effect.

SMILES	ALDH1A1 inh	RORg inh	VP16 counter	PLK1 PBD block	Sfp PPTase inh
COc1ccc(-c2nnc(SCC(=O)N(C)C3CCS(=O)(=O)C3)n2CC(C)C)cc1 (stereo not drawn)	nt	nt	nt	-12%	nt
Cn1ccnc1SCC(=O)c1ccc2ccccc2c1	?	11µM*	?	-29%	13%
CN(C)C(=O)c1ccc(-c2cc(NCc3cccnc3)ncn2)cc1	?	-30%	-8%	nt	23%
O=C1c2ccccc2C(=O)C1c1ccc(Br)cc1	nt	-24%	4%	-13%	10%
COc1ccc(CCN2C(=NC(C)=O)SC3CS(=O)(=O)CC32)cc1OC (stereo not drawn)	nt	-14%	5%	-4%	15%
COCOCCn1cc(CN2CCS(=O)(=O)N(Cc3ccc(-c4ccc(OC)c(OC)c4)cc3)C(C)C2=O)nn1 (stereo not drawn)	nt	nt	nt	-8%	nt
CC(C)(C)Cc1c(-c2cccc(Br)c2)nc2ccc(Br)cn12	nt	nt	nt	-8%	nt
CCOc1cc(C)c(Cl)cc1S(=O)(=O)N1CCCC1	8%	0%	11%	2%	9%
CCC(C)Nc1ccc(NC(C)CC)cc1 (stereo not drawn)	8.9µM*	?	?	-12%	nt
COc1cc(NC(=O)c2ccccc2)c(OC)cc1NC(=O)CN1C(=O)N(C)C2(CCCCC2)C1=O	nt	nt	nt	-6%	nt
O=c1c(-c2cccs2)nc2cncnc2n1Cc1ccccc1	?	-26%	16%	nt	11%
COc1cccc(C(=O)NCC(=O)OCC(=O)C(C)(C)C)c1	11%	2.5µM*	-3%	-2%	7%
COc1cccc(CN2CCN(S(=O)(=O)c3ccc(Br)cc3)CC2)c1	0%	38%	-2%	1%	3%
CCCCNC(=O)C(NC(=O)c1ccc2c(c1)OCO2)C(=O)c1ccccc1 (stereo not drawn)	nt	nt	nt	-2%	nt
CCn1c(=O)c(=O)n(CC)c2cc(S(=O)(=O)Nc3cccc(OC)c3)ccc21	13µM*	10%	-6%	-6%	2%
Cc1cccc(C#N)c1NC1=CC(=O)CC(C)(C)C1	7.9µM*	25%	?	-8%	14%
O=C(CCCc1nc(-c2ccccc2)no1)Nc1cccnc1	-4%	-17%[10 µM]	?	3%	2%
O=[N+]([O-])c1ccc(-c2ccc(/C=N/Nc3nc(NCc4ccccc4)nc(N4CCOCC4)n3)o2)cc1	?	13µM*	?	-2%	13%
COc1ccccc1-c1noc(CCC(=O)Nc2cc(C(F)(F)F)ccc2Cl)n1	4%	?	7%	-2%	18µM*
Cc1cc(C)n(-c2nc3ccccc3c(=O)n2OCC#N)n1	nt	0.5µM*	1µM*	-1%	8%
C[C@H](NC(=O)N1CCc2nc(-c3ccccc3)c3c(c2C1)CO[C@@H](C)C3)c1ccccc1	1%[13.5 µM]	nt	nt	nt	-12%
CCOc1ccc(-c2cc(CCCC(=O)Nc3cccc(OC)c3)no2)cc1	2%	0.13µM*	?	-14%	8%
O=c1[nH]c2cc3ccccc3cc2nc1-c1nnnn1C1CCCC1	nt	nt	nt	-14%	nt
O=[N+]([O-])c1ccc(N=Nc2ncc[nH]2)cc1	nt	7.1µM*	6.3µM*	-7%	-25%
Oc1c(CN2CCOCC2)ccc2ccccc12	?	-15%	-4%	24µM*	6%
SMILES	ALDH1A1 inh	RORg inh	VP16 counter	PLK1 PBD block	Sfp PPTase inh
O=C(O)c1ccccc1Nc1ccc([N+](=O)[O-])cc1C(=O)O	nt	-15%	1%	0%	16%
CC/C=C\C/C=C\C/C=C\C/C=C\C/C=C\C/C=C\CCC(=O)NCCCC(=O)O	2%	-4%	-1%	nt	-14%
COc1ccc(Cc2[nH]n3c(=O)cc(C(C)C)nc3c2-c2ccccc2)cc1	-9%	3.5µM*	10µM*	-11%	13%
Cc1ccc(-c2cc3cccc[n+]3cc2-c2ccc(C)cc2)cc1	?	?	13µM*	?	-7%
CC(=O)/C=C\c1ccccc1OC(=O)c1cc2ccccc2oc1=O	nt	-23%	16%	-7%	-5%
O=C(C1CCN(CCc2ccccc2)CC1)N1CCOCC1	nt	nt	nt	6%	nt
